# Reference: article PMC5540273 (PLoS ONE, 2017)
# How the values were obtained:
# Conditions in all cases: concentration: 1 μM, replicates: in singlicate; n = 1
# IKK-alpha = system: T1, IKK-alpha
# T1 construct: gene CHUK
# IKK-beta = system: T2, IKK-beta
# T2 construct: gene IKBKB
# IKK-epsilon = system: T3, IKK-epsilon
# T3 construct: gene IKBKE
# INSRR = system: INSRR
# INSR = system: INSR
# IRAK1 = system: IRAK1
# IRAK3 = system: IRAK3
# IRAK4 = system: IRAK4
# ITK = system: ITK
# [1] = system: JAK1(JH1domain-catalytic)
# [2] = system: JAK1(JH2domain-pseudokinase)
# [3] = system: JAK2(JH1domain-catalytic)
# [4] = system: JAK3(JH1domain-catalytic)
# JNK1 = system: T4, JNK1
# T4 construct: gene MAPK8
# JNK2 = system: T5, JNK2
# T5 construct: gene MAPK9
# JNK3 = system: T6, JNK3
# T6 construct: gene MAPK10
# KIT-autoinhibited = system: KIT-autoinhibited
# KIT = system: KIT
# LATS1 = system: LATS1
# LATS2 = system: LATS2
# 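Also: KINOMEscan kinase panel screen.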
SMILES,%Inh (IKK-alpha),%Inh (IKK-beta),%Inh (IKK-epsilon),%Inh (INSRR),%Inh (INSR),%Inh (IRAK1),%Inh (IRAK3),%Inh (IRAK4),%Inh (ITK),%Inh [1],%Inh [2],%Inh [3],%Inh [4],%Inh (JNK1),%Inh (JNK2),%Inh (JNK3),%Inh (KIT-autoinhibited),%Inh (KIT),%Inh (LATS1),%Inh (LATS2)
Nc1ncc(-c2ccc3nccc(-c4ccncc4)c3c2)cc1S(=O)(=O)N1CCCCC1 [GSK1693850],0%,0%,12%,0%,0%,39%,86%,10%,12%,10%,14%,0%,0%,35%,18%,29%,0%,44%,21%,0%
NCCC(NC(=O)c1cc(Br)c(-c2ccnc3[nH]ccc23)s1)c1ccccc1.O=C(O)C(F)(F)F.O=C(O)C(F)(F)F (stereo not drawn) [GSK1307810],52%,57%,17%,0%,0%,96.8%,9%,0%,7%,79%,0%,97.1%,98.7%,30%,15%,16%,0%,73%,83%,93%
O=C(O)C(F)(F)F.O=c1[nH]ccc2nc(N[C@@H]3CCNC3)nc(Nc3ccc4c(c3)S(=O)(=O)CC4)c12 [GSK2181306],87%,60%,61%,40%,58%,98.4%,0%,15%,30%,89%,98%,98.4%,100%,83%,54%,78%,0%,73%,51%,80%
COc1cccc(C2=C(Nc3cccc(O)c3)C(=O)NC2=O)c1 [SB-390771],2%,18%,40%,0%,3%,29%,9%,38%,10%,9%,0%,15%,94.2%,46%,50%,28%,0%,15%,0%,1%
Cn1cc(-c2cnc(N)c3c(-c4ccc5c(c4)CCN5C(=O)Cc4ccccc4)csc23)cn1 [GSK2593074],0%,0%,59%,13%,12%,0%,5%,0%,23%,0%,0%,26%,0%,13%,0%,0%,32%,100%,1%,23%
COC(=O)Nc1nc2ccc(Oc3ccc(NC(=O)Nc4cc(C(F)(F)F)ccc4F)cc3)cc2[nH]1.Cl [GW654607],72%,36%,17%,0%,0%,21%,6%,3%,0%,69%,0%,55%,16%,0%,65%,7%,0%,100%,0%,0%
CS(=O)(=O)c1cccc(CNc2nc(Nc3ccc4c(c3)CCC(=O)N4)ncc2C(F)(F)F)c1,0%,0%,48%,20%,16%,0%,22%,0%,0%,50%,94.3%,99.6%,100%,49%,27%,48%,30%,44%,0%,0%
O=C(Nc1n[nH]c2nc(-c3ccccc3O)ccc12)C1CC1 [SB-711880],0%,0%,10%,0%,0%,0%,2%,0%,46%,36%,0%,0%,0%,38%,31%,24%,32%,0%,0%,0%
COc1cccc2c(-c3ccncc3)c(-c3ccc(F)cc3)nn12 [GW468513],0%,14%,3%,9%,11%,28%,24%,7%,8%,0%,67%,11%,0%,96%,99.8%,99.9%,0%,8%,0%,8%
CN(c1ccc(F)c(NC(=O)c2cccc(OC(C)(C)C#N)c2Cl)c1)c1ccc2nc(NC(=O)C3CC3)sc2n1,0%,0%,29%,0%,0%,0%,8%,0%,0%,10%,3%,0%,0%,11%,0%,20%,6%,99.8%,0%,35%
Cl.O=C(Nc1ccc(Oc2ccc3[nH]c(NC(=O)c4ccco4)nc3c2)cc1)Nc1cc(C(F)(F)F)ccc1F [GW683134],85%,49%,0%,55%,52%,20%,0%,23%,8%,91.2%,0%,43%,0%,15%,33%,0%,1%,100%,30%,0%
CN(C)CCNS(=O)(=O)c1ccc(-c2ccnc3[nH]ccc23)cc1 [GSK977620],85%,98.8%,2%,0%,0%,55%,45%,17%,54%,12%,0%,82%,56%,29%,17%,15%,0%,9%,29%,93%
Cc1ccc(O)cc1Nc1ccnc2cc(-c3ccc(CN4CCCCC4)o3)ccc12 [GW557777],0%,0%,0%,4%,0%,0%,0%,0%,56%,1%,7%,0%,15%,0%,0%,0%,56%,100%,0%,22%
N#Cc1cnc2cc(-c3cnc(CNCCN4CCOCC4)s3)ccc2c1Nc1ccc(Oc2ccccc2)cc1 [GW664114],29%,23%,43%,0%,7%,49%,0%,37%,21%,10%,0%,0%,0%,13%,6%,0%,0%,19%,0%,3%
CNc1nccc(-c2ccc3c(N)n[nH]c3c2)n1 [GSK2206003],90%,81%,17%,0%,11%,49%,49%,0%,24%,0%,57%,47%,15%,46%,36%,29%,0%,57%,0%,17%
CC(C)(C)c1ccc(C(=O)Nc2cn3cc(-n4ccnc4)ccc3n2)cc1,2%,9%,0%,5%,26%,21%,55%,65%,14%,11%,2%,26%,0%,5%,0%,0%,20%,98.4%,0%,0%
Cn1cc(-c2ccc3c(c2)CCN3C(=O)Cc2cc(F)cc(C(F)(F)F)c2)c2c(N)ncnc21 [GSK2635225],0%,0%,75%,0%,31%,8%,0%,0%,5%,9%,3%,10%,0%,0%,13%,0%,16%,100%,0%,4%
Nc1ncc(-c2cn[nH]c2)c2scc(-c3ccc4c(c3)CCN4C(=O)Cc3ccccc3)c12 [GSK2593067],0%,31%,50%,24%,13%,0%,25%,0%,25%,2%,0%,43%,0%,13%,12%,2%,12%,100%,0%,55%
